Pf Dd2 inh: qHTS Primary assay for Inhibitors of Plasmodium falciparum Dd2 growth in vitro. P. falciparum Dd2 growth, SYBR Green, 72 h. Potency, µM (highest dose often 28.9 µM), without a hit: top-dose activity, negative = inhibition, usual class: inhibitors. 120,000 tested, 4.3% active; active means well fitted inhibition curve with a large enough effect;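 further: plate controls were DMSO vehicle for no effect and reference drug for full effect; nearly all actives have a fitted effect of over 65% in size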
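Readout: SYBR Green fluorescence, 485 nm excitation, 535 nm emission, after ~16 h lysis at 37C. Before that, Dd2-infected red cells (2.5% hematocrit) grew 72 h with compound, 29 uM top final concentration.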
* hit, by the source's call; i = inactive; [ ] = remark or other dose. The entries come from a sample that favours hits as a whole. Potency means the concentration at half of the fitted maximal effect.

SMILES	Pf Dd2 inh
O=C(O)C[C@@H]1CCN(C(=O)c2cccs2)C[C@@H]1CCN1CCN(c2ccc(F)cc2)CC1	-5%
O=C(NCCCn1cccn1)c1c(OCC2CC2)cc(=O)n2c1CCCCC2	16%
COC[C@@H]1CN(C(=O)c2ccccc2)C[C@H]1c1nc(C2CC2)no1	-14%
Cc1nc(CN2CCOc3cc([S+](=O)([O-])Nc4ccccc4)ccc3C2)cs1	i
O=C(NCc1nnc2cc(-c3nc(C4CC4)no3)ccn12)C1CC1	-24%
OCC1(Cc2ccccc2C(F)(F)F)CCNCC1	-4%
CC(C)Oc1ccc(CNC(=O)c2ccc3c(c2)nc2n3CCCCC2)cc1	-15%
COCCOC1CN(C2CCN(C(=O)NC(C)C)CC2)C12CCCCC2 (stereo not given)	i
Cc1ccc(CNC(=O)c2ccc3c(c2)N(C(=O)c2ccc(F)cc2)CC3)o1	-12%
CN(C(=O)[C@@H]1C[C@@H](c2ccc(F)cc2)N([S+](=O)([O-])c2ccccc2)C1)c1cccnc1	i
CNC(=O)c1ccc(CNc2nc(CCN)nc3sc(C)c(C)c23)o1	10µM*
CCOc1ccc(-c2n[nH]c3c2C(c2cccs2)N(c2ccc(Br)cc2)C3=O)cc1 (stereo not given)	3.5µM*
O=C(Cn1ccn2nc(-c3ccccc3)c(CO)c2c1=O)N1CCc2ccccc21	4%
COc1ccc(NC(=O)c2nnn(-c3ccc(C(C)C)cc3)c2C)c(OC)c1	i
COc1ccc(-c2nnc3n2CCN(C(=O)c2ccc(F)cc2)C3)cc1	-2%
Cc1noc([C@@H]2CC(F)(F)CN2C(=O)c2ccoc2)n1	i
COc1ccc(-c2cc(CC3(NC4CCCCC4)COC3)no2)cc1	i
Cc1ccc(C)c(Cn2c3ccccc3c3cnn(CC(=O)N4CCCCC4)c(=O)c32)c1	32%
CCOc1ccccc1CN1C(=O)C2(CCOCC2)CC1c1nnnn1C(C)(C)C (stereo not given)	-7%
COc1ccc(CN2CCC3(C2)C(=O)N(Cc2ccccc2)c2ccccc23)cc1 (stereo not given)	i
O=c1cc(-c2cccnc2)oc2c(NCc3ccc(F)cc3)nccc12	11µM*
COc1cc(C2c3c(-c4c(C)cc(C)cc4O)n[nH]c3C(=O)N2CCO)cc(OC)c1OC (stereo not given)	i
O=C(Cc1cccc(C(F)(F)F)c1)N1CCCc2ncc(C(=O)N3CCCC[C@@H]3Cc3ccccc3)cc21	11µM*
COc1ccc(-c2cc(N3CCCC(NC(=O)c4ccccc4)C3)n[nH]2)cc1 (stereo not given)	i
Cc1ccc(NC(=O)CCn2nc(C)c3c(C)n(-c4ccccc4)nc3c2=O)cc1Cl	-12%
SMILES	Pf Dd2 inh
COCCCNC(=O)N1C[C@@H](Oc2ccccc2)C[C@H]1C(=O)N1CCOCC1	16%
O=C(CN1CCOCC1)NC1CCc2nnc(C3CC3)n2CC1 (stereo not given)	18%
Cc1ccc(-c2ccc(=O)n(C(C)C(=O)Nc3ccccc3Cl)n2)cc1C (stereo not given)	9%
O=C1c2c(nc(COc3ccc(F)cc3F)n2Cc2ccccc2)NCCN1CC1CC1	-14%[44.1 µM]
O=C(NC1CCN(c2cc(-c3ccccc3)[nH]n2)CC1)c1cc2ccccc2[nH]1	i
O=C(CCS(=O)(=O)c1ccccc1)N(Cc1cccnc1)c1nc2ccc(F)cc2s1	i
Cc1ccccc1C(=O)N1C[C@@H](CO)[C@H](c2ccncc2)C1	31%
COCCNC(=O)[C@H]1C[C@H](Oc2cccnc2)CN1C(=O)Nc1ccc2c(c1)OCCO2	-4%
CC(=O)NC1(C)CN(Cc2ccc(-c3cccc(C(F)(F)F)c3)s2)C1	7.1µM*
COc1ccc(OC2CN(Cc3ccc(C#N)cc3)C2)cc1	10%
O=C(CCc1conc1-c1cccc(F)c1)NCc1ccccc1Cl	i
NCCCCC(=O)N1CCOc2c(O)cc(-c3csc4ccccc34)cc2C1	5µM*
Cc1ccc(C(=O)N2CCC(CCC(=O)NCc3nc4ccccc4n3C)CC2)cc1	-40%
Cc1ccc(CNC(=O)c2ccc(NC(=O)c3cc4c(=O)[nH]c(C)cn4n3)cc2)cc1	4µM*
Cc1noc(-c2ccn3c(CNC(=O)Cc4cccc(F)c4)nnc3c2)n1	-3%
Cn1c(C(=O)NCCN2CCOCC2)nc2nc(-c3ccccc3)c(Cl)cc21	i
COCc1ccc2c(c1)c(OC(C)(C)C(=O)NCC(F)(F)F)nn2Cc1ccccc1	i
c1cncc(-c2ccnc(NCC(c3cccnc3)N3CCCCC3)n2)c1 (stereo not given)	-13%
Cn1nccc1C(O)c1cc2n(n1)CCN(c1ncc(Cl)cn1)C2 (stereo not given)	-8%
CCCNC(=O)Cc1ccc(N(Cc2ccc(OC)cc2)C(=O)c2ccco2)cc1	i
COC[C@H]1CCCN1Cc1nc(C2(O)CCN(C)CC2)cs1	-18%[44.1 µM]
CO[C@H]1[C@H](NC(=O)c2cc3ccccc3n2C)c2ccccc2C12CCNCC2	7.9µM*
O=C(c1ccccc1)N1CC(Oc2ccc(F)c(F)c2)C1	-29%[44.1 µM]
CN(C(=O)c1ccccc1)C1CCCc2ccccc21 (stereo not given)	i
O=C(NC1CC1)[C@@H]1C[C@H](Oc2cccnc2)CN1C(=O)CCc1ccccc1	30%
SMILES	Pf Dd2 inh
CCOC(=O)C1=C(C)N=C2SC=C(CC(=O)NCC3CC3)N2C1c1cc(OC)ccc1OC (stereo not given)	i
CN(c1ccccc1)c1cc(=O)c2ccnc(N3CCN(c4ccccn4)CC3)c2o1	13µM*
O=C(CCC1CCCCC1)N1CC2CC(C1)[C@H]1CCCC(=O)N1C2 (stereo not given in full)	8%
Cc1cccc(OCC(=O)NC(C)C(=O)N2CCN(c3ccccn3)CC2)c1 (stereo not given)	i
CC(C)C[C@@H]1N[C@H](C(=O)NCc2ccccc2)Cc2c[nH]c3cccc1c23	i
Cc1ccc(-c2c(C)n3c4c(=O)n(C)c(=O)n(C)c4nc3n2-c2cccc(O)c2)cc1	10µM*
Cc1noc(C)c1CCC(=O)NCc1cccnc1N1CCOCC1	-5%
CCOC(=O)c1cnc2ccc(OC(F)(F)F)cc2c1Nc1ccccc1C(=O)O	10µM*
COC(=O)[C@@H]1Cc2c([nH]c3ccccc23)[C@H]2C[C@@H](NCCNC(C)=O)C[C@@H](c3ccc(C)cc3)N21	i
CN(C)C(=O)c1ccc(OC2CCN(C(=O)c3ccc(F)cc3F)CC2)nc1	-13%
O=C(c1ccc(Oc2ccc(CN3CCCC3)cc2F)nc1)N1CCCCC1	7.1µM*
CCCc1nnc(C[C@@H]2C[C@@H](C(C)C)[C@H](CN3CCC(CO)CC3)C=C2C)o1	10µM*
COc1ccc(C2CC(=O)Nc3c2c(C)nn3-c2nc(C)cc(C)n2)c(OC)c1OC (stereo not given)	-53%[0.594 µM]
COc1ccc(CNC(=O)c2nc3nc(-c4ccccc4)c(Cl)cc3n2C)cc1OC	9%[44.1 µM]
CCCCN(C)CCCNC(=O)C1CCN(c2nc3ccc(CC)cc3s2)CC1	11µM*
